Consider 27 compounds from PubChem BioAssay.

The test can be described thus: mitochondrial membrane potential change in A549 cells, profiling panel, cell-based, JC-1 fluorescence, basal, 24 h, 100 nL (AID 1138).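 Further: A549 lung adenocarcinoma cells under basal conditions with no added stimulus; test concentration not given here.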 To be noted: higher = more signal.
In turn, `Cc1ccc(S[C@]2(C(=O)NCC(F)(F)F)CC(=O)N(Cc3ccccc3)[C@@H]2c2ccc(CO)cc2)cc1` had a z-score of -0.483.
The result for `O=C1O[C@@H](c2ccccc2)[C@@H](c2ccccc2)N2[C@@H](c3ccccc3OCCO)[C@]3(C(=O)Nc4ccccc43)[C@@H](C(=O)NC[C@H](O)c3ccccc3)[C@H]12` reads 0.171; that for `COc1ccc([Si](C)(C)[C@@H]2[C@@H](CC(=O)N3CCC[C@H]3CO)O[C@]3(C(=O)N(Cc4ccc(N5C(=O)c6cccc7cccc5c67)cc4)c4ccccc43)[C@H]2C)cc1`, -0.438.
Turning to `O=C1NC(=O)C2C1C=CC(C(O)c1ccc(Br)cc1)N2Nc1ccccn1` (configuration not stated), the z-score came to 0.631.
Take `O=C1C2C=CC(C(O)c3cc(C(F)(F)F)cc(C(F)(F)F)c3)N(Nc3ccc([N+](=O)[O-])cc3)C2C(=O)N1c1ccccc1` (configuration not stated): the z-score was -0.953.
`O=C1O[C@@H](c2ccccc2)[C@@H](c2ccccc2)N2[C@@H](c3ccccc3OCCO)[C@]3(C(=O)Nc4ccc(C#CCCO)cc43)[C@@H](C(=O)Nc3nc4ccccc4s3)[C@H]12` yielded a z-score of -2.04.
`COc1ccccc1CN1C(=O)c2ccccc2[C@](Cc2ccccc2I)(C(=O)NC(C)C)[C@@H]1c1ccc(CO)cc1` showed a z-score of 1.86.
`COC(=O)C(CC#Cc1ccc2c(c1)[C@]1(C(=O)N2)[C@H](C(=O)O)[C@H]2C(=O)O[C@H](c3ccccc3)[C@H](c3ccccc3)N2[C@@H]1c1ccccc1OCCO)C(=O)OC`: the z-score was -1.01.
With `CC(C)NC(=O)[C@@]1(C)c2ccccc2C(=O)N(C(C)C)[C@H]1c1ccc(CO)cc1`, the z-score is -0.413.
Turning to `NCCCCCCNC(=O)[C@@H]1C[C@@H]2C(=O)N3CCC[C@H]3C(=O)N2[C@@H]1c1ccc(O)cc1`, the z-score is 0.37.
Consider `CC(C)C(O)C1C=CC2C(=O)N(C)C(=O)C2N1Nc1ccccc1` (configuration not stated), for which the z-score was -0.219.
`C=CC[C@]12N=C(c3ccc(OCCCO)cc3)O[C@H]1c1ccccc1N(C)C2=O` displayed a z-score of -0.829.
Compound `CC(C)(C)OC(=O)CC[C@]1(C(=O)O)N=C(c2ccc(OCCCO)cc2)O[C@H]1c1ccccc1CN=[N+]=[N-]` showed a z-score of 0.902.
The result for `COc1ccc(NN2C(C(O)c3ccco3)C=CC3C(=O)N(C4CCCCC4)C(=O)C32)cc1` (configuration not stated) reads 0.265; that for `CCOC(=O)[C@H]1C/C=C/C[C@H](C(=O)OCC)C(=O)O[C@H]2[C@@H](OC)O[C@H](CO)[C@@H](OC(=O)CCc3ccccc3)[C@@H]2OC1=O`, 3.06.
As to `COCCOC(=O)N1C(=O)[C@@]2(c3cc(C#CCNC(N)=O)ccc31)[C@H](C(=O)N1CCCCCCC1)[C@H]1C(=O)O[C@H](c3ccccc3)[C@H](c3ccccc3)N1[C@@H]2c1ccc(O)cc1`, the z-score is -0.606.
For the compound `O=C1c2ccccc2[C@](Cc2ccccc2I)(C(=O)NCc2ccccc2)[C@H](c2ccc(CO)cc2)N1C1CCCCC1`, the z-score was -0.0853.
Compound `C=CCOC(=O)[C@H]1[C@@H]2C(=O)O[C@@H](c3ccccc3)[C@@H](c3ccccc3)N2[C@@H](c2ccc(OCCOC(=O)[C@H]3C[C@H]4C(=O)N[C@@H](Cc5ccccc5)C(=O)N4[C@H]3c3ccc(O)cc3)cc2)[C@]12C(=O)Nc1ccc(I)cc12` yielded a z-score of -0.395.
In turn, `COCCCNC(=O)[C@@]1(Sc2ccc(C)cc2)CC(=O)N(Cc2cc(C(F)(F)F)cc(C(F)(F)F)c2)[C@@H]1c1ccc(CO)cc1` registered a z-score of 0.727.
`C=CCN1C(=O)[C@@]2(CCC(=O)OC(C)(C)C)N=C(c3ccc(OCCCO)cc3)O[C@H]2c2ccccc21` yielded a z-score of -0.758.
The result for `C=CCNC(=O)[C@@H]1[C@H]2C(=O)O[C@H](c3ccccc3)[C@H](c3ccccc3)N2[C@H](c2ccccc2OCCO)[C@@]12C(=O)N(C(=O)OCCOC)c1ccc(C#CC3=CCCCC3)cc12` reads -0.663.
Take `COc1ccc(C(O)C2C=CC3C(=O)N(c4ccccc4)C(=O)C3N2Nc2ccc(C#N)cc2)c2ccccc12` (configuration not stated): the z-score is -0.616.
For `COCCOC(=O)N1C(=O)[C@@]2(c3cc(C#CC4(O)CCCCCC4)ccc31)[C@H](c1ccccc1OCCO)N1[C@H](c3ccccc3)[C@H](c3ccccc3)OC(=O)[C@H]1[C@@H]2C(N)=O` the value was -1.68; for `C[C@]1(C(=O)NC2CC2)c2ccccc2C(=O)N(Cc2ccc(OC(F)(F)F)cc2)[C@H]1c1ccc(CO)cc1`, 1.
Take `C#CCNC(=O)[C@H](Cc1ccccc1)NC(=O)[C@@H](N=[N+]=[N-])C(C)C`: the z-score came out at 0.332.
For the compound `CC(C)(C)OC(=O)CC[C@]1(C(=O)NCCN2CCOCC2)N=C(c2ccc(OCCCO)cc2)O[C@H]1c1ccccc1`, the z-score came out at 1.21.
`[N-]=[N+]=NCc1ccccc1C[C@]1(C(=O)NCC(O)CO)N=C(c2ccc(OCCCO)cc2)O[C@H]1c1ccccc1CN=[N+]=[N-]` (some centres not stated): the z-score was found to be 0.618.
